# Laboratory results reported in PubChem BioAssay.
# Active and inactive are the calls of the source.
# What was measured:
# [1] = test system: Plasmodium falciparum Sir2 (PF13_0152, Sir2A); test: Plasmodium falciparum Sir2A binding compounds – biochemical, small-molecule microarray, 635 nm fluorescence, primary screen (AID 1098); conditions: fluorescence 635 nm, higher = more signal;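 further: score merges spot fluorescence intensity with its signal-to-noise ratio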
# [2] = probe aDKK1 binding to arrayed compounds – biochemical, biotinylated probe, 635/667 nm fluorescence, primary screen (AID 1099); conditions: small-molecule microarray, higher = more signal;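 further: score merges 667nm spot fluorescence with signal to noise across triplicate slides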
# [3] = probe aCHRDL2 binding to arrayed compounds – biochemical, biotinylated probe, 635/667 nm fluorescence, primary screen (AID 1100); conditions: small-molecule microarray, higher = more signal
# [4] = change in splice reporter luminescence, either direction, cell-based, HEK293, spliceosome inhibition project, primary screen (AID 1101); conditions: HEK293 splicing luciferase reporter, 24 h, higher = more signal, called active from +8 up or from −8 down;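 further: HEK293 cells carrying a splicing-competent luciferase reporter gene; test concentration not given here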
# [5] = target: Fibroblast growth factor 10 (Homo sapiens) (UniProt O15520); test: compounds binding fibroblast growth factor 10 – biochemical, small-molecule microarray, 635 nm fluorescence, primary screen (AID 1102); conditions: FGF10 binding, fluorescence 635 nm, higher = more signal
# [6] = test system: glycogen synthase kinase-3 (GSK3A per assay name; protocol says GSK3B); test: compounds binding glycogen synthase kinase-3 – biochemical, small-molecule microarray, 635 nm fluorescence, GSK3A, primary screen (AID 1103); conditions: fluorescence 635 nm, higher = more signal; further: the record names both GSK3A and GSK3B
# [7] = target: Epidermal growth factor receptor (Homo sapiens) (UniProt P00533); test: compounds binding epidermal growth factor receptor – biochemical, small-molecule microarray, 635 nm fluorescence, primary screen (AID 1104); conditions: EGFR binding, higher = more signal;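 further: score merges 667 nm emission intensity with spot signal to noise over triplicate slides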
# [8] = target: Follistatin-related protein 3 (Homo sapiens) (UniProt O95633); test: compounds binding follistatin-related protein 3 – biochemical, small-molecule microarray, 635 nm fluorescence, primary screen (AID 1105); conditions: FSTL3 binding, higher = more signal;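 further: score merges emission near 667 nm and signal to noise per printed spot across three slides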
# [9] = target: Dickkopf-related protein 1 (Homo sapiens) (UniProt O94907); test: small molecules binding DKK1 protein – biochemical, small-molecule microarray, 635 nm fluorescence scan, primary screen (AID 1106); conditions: higher = more signal;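 further: score merges emission near 667 nm with signal to noise over three replicate slides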
# [10] = test system: Inhibin beta A chain (activin A); test: small molecules binding activin A – biochemical, small-molecule microarray, 635 nm fluorescence scan, primary screen (AID 1107); conditions: INHBA, higher = more signal;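 further: mouse activin A protein probed at 4.33 µg/mL on printed slides; score merges bound-protein fluorescence near 667 nm with spot signal-to-noise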
# [11] = test system: Human papillomavirus type 1a protein E7 (residues 44-93); test: small molecules binding HPV E7 44-93 – biochemical, small-molecule microarray, residues 44-93, 635 nm fluorescence, primary screen (AID 1108); conditions: fluorescence 635 nm, higher = more signal;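 further: E7 fragment applied at 1 µg/mL in TBST for 1 h at 4 C; score combines spot fluorescence with its signal to noise ratio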
# [12] = hepatitis C replication reporter changes, two-sided – Huh7 cells, luciferase reporter, HCV replication inhibitor project, primary screen (AID 1109); conditions: Huh7 HCV replicon luciferase reporter, 48 h; higher = more signal;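 further: huh7 hepatoma cells harbouring a luciferase neomycin HCV replicon reporter; luciferase luminescence as measure of HCV replicon replication; test concentration not given here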
# [13] = target: Left-right determination factor 2 (Homo sapiens) (UniProt O00292); test: small molecules binding LEFTY2 protein – biochemical, small-molecule microarray, 635 nm fluorescence scan, primary screen (AID 1110); conditions: higher = more signal
# [14] = target: Calmodulin-1 (Homo sapiens) (UniProt P0DP23); test: small molecules binding calmodulin-1 with EGTA – biochemical, small-molecule microarray, Cy5-labelled CALM1, profiling panel (AID 1111); conditions: Cy5-CALM1 binding fluorescence, higher = more signal;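 further: labelled calmodulin applied in Tris saline Tween buffer holding calcium plus EGTA and DTT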
# [15] = target: Calmodulin-1 (Homo sapiens) (UniProt P0DP23); test: small molecules binding Ca-loaded calmodulin-1 – biochemical, small-molecule microarray, Cy5-labelled CALM1, plus calcium, artefact control for SMM control-protein annotation, profiling panel (AID 1112); conditions: Cy5-CALM1 binding fluorescence, higher = more signal;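 further: score merges spot fluorescence with signal to noise from triplicate slides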
# [16] = probe aWnt5a binding to arrayed compounds – biochemical, biotinylated probe, 635/667 nm fluorescence, primary screen (AID 1113); conditions: small-molecule microarray, higher = more signal;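 further: score merges 667 nm fluorescence intensity with signal-to-noise per printed feature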
# [17] = probe aShh binding to arrayed compounds – biochemical, biotinylated probe, 635/667 nm fluorescence, primary screen (AID 1114); conditions: small-molecule microarray, higher = more signal;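 further: probe is biotin-labelled aShh protein from a stem cell growth factor screen; measures binding of labelled protein to compounds printed on the slide; score merges feature fluorescence at 667 nm with signal-to-noise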
# [18] = probe aNog binding to arrayed compounds – biochemical, biotinylated probe, 635/667 nm fluorescence, primary screen (AID 1115); conditions: small-molecule microarray, higher = more signal;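 further: probe is biotinylated aNog protein used at 0.15 µg/mL for 1 h at 4 C; z-score combines 667 nm fluorescence of each spot with its signal to noise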
# [19] = target: Torsin-1A-interacting protein 1 (Homo sapiens) (UniProt Q5JTV8); test: compound microarray binding of lysate hLAP1 – cell lysate, small-molecule microarray, COS7 lysate, 635/667 nm fluorescence, primary screen (AID 1116); conditions: 635 nm fluorescence, higher = more signal
# [20] = target: Alpha-bungarotoxin (Bungarus multicinctus) (UniProt P60615); test: compounds binding labelled alpha-BTX control protein – biochemical, small-molecule microarray, Alexa647 label, 635/667 nm fluorescence, artefact control for SMM control protein annotation, profiling panel (AID 1117); conditions: alpha-BTX-A647 binding fluorescence, higher = more signal
# Sequence of Alpha-bungarotoxin (Bungarus multicinctus) (P60615 whole entry, looked up): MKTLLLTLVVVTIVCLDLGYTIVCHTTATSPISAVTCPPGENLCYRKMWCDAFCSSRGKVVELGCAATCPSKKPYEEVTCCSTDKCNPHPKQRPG
# Sequence of Follistatin-related protein 3 (Homo sapiens) (O95633 whole entry, looked up): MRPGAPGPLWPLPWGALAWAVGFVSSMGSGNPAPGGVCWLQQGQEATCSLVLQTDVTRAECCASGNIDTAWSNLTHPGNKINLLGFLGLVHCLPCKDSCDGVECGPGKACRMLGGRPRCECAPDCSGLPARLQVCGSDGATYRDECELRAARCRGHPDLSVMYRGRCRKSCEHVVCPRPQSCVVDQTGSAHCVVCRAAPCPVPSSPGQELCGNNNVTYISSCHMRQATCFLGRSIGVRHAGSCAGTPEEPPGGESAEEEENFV
# Sequence of Dickkopf-related protein 1 (Homo sapiens) (O94907 whole entry, looked up): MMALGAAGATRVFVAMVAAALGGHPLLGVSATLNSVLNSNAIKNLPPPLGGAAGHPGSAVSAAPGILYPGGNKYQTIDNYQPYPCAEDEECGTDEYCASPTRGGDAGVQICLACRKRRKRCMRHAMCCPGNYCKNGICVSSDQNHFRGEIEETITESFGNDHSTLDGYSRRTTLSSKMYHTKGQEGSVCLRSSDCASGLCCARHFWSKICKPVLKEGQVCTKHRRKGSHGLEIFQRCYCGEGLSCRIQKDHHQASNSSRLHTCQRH
# Sequence of Torsin-1A-interacting protein 1 (Homo sapiens) (Q5JTV8 whole entry, looked up): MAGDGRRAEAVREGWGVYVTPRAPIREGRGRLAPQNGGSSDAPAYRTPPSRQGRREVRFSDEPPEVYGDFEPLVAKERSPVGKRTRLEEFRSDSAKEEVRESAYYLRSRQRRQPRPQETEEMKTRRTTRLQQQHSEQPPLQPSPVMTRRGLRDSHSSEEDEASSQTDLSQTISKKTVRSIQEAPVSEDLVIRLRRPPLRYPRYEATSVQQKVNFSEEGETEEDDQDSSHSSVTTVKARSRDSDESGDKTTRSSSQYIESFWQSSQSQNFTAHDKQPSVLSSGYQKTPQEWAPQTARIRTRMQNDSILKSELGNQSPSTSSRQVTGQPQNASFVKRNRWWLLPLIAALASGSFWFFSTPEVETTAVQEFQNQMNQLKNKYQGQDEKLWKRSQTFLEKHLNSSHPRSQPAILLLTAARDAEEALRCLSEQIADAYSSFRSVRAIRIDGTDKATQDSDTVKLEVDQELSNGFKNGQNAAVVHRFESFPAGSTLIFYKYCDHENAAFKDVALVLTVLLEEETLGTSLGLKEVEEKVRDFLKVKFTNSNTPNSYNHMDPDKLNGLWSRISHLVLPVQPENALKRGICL
# Sequence of Fibroblast growth factor 10 (Homo sapiens) (O15520 whole entry, looked up): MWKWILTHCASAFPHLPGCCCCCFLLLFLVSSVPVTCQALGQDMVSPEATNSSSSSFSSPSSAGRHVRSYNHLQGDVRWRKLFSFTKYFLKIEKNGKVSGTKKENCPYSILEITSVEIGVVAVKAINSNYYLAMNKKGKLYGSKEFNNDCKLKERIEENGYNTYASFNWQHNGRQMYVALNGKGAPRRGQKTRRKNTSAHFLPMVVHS
# Sequence of Epidermal growth factor receptor (Homo sapiens) (P00533 whole entry, looked up): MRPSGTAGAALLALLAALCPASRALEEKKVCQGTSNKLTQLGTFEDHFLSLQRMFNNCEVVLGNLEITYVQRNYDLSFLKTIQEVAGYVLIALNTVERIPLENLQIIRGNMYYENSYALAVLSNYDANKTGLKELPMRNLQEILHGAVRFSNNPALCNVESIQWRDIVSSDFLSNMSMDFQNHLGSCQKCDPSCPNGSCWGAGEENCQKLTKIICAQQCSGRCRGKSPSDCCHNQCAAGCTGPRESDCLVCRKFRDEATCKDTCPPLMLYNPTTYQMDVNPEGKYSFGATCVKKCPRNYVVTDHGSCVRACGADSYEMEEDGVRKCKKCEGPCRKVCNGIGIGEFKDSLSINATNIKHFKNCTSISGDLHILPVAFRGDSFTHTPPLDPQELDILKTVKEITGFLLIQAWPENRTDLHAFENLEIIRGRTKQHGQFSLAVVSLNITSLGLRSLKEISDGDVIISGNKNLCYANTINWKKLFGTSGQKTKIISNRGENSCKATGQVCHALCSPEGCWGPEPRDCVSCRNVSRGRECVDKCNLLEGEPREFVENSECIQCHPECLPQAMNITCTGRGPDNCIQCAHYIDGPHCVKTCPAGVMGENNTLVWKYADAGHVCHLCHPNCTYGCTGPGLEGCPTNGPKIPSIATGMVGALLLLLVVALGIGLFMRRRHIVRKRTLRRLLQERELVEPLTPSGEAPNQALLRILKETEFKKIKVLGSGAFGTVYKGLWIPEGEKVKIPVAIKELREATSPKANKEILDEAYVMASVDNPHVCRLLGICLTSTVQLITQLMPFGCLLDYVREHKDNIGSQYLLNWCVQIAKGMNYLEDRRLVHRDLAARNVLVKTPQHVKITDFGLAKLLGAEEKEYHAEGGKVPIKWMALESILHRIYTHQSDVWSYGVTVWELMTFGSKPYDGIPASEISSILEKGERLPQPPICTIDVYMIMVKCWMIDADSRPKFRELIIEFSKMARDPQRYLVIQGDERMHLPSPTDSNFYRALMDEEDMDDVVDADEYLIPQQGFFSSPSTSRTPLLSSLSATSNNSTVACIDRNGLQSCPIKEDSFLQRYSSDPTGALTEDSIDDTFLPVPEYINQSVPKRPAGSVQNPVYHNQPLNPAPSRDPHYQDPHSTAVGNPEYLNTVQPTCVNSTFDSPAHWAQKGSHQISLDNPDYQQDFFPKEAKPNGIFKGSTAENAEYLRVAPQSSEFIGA
# Sequence of Left-right determination factor 2 (Homo sapiens) (O00292 whole entry, looked up): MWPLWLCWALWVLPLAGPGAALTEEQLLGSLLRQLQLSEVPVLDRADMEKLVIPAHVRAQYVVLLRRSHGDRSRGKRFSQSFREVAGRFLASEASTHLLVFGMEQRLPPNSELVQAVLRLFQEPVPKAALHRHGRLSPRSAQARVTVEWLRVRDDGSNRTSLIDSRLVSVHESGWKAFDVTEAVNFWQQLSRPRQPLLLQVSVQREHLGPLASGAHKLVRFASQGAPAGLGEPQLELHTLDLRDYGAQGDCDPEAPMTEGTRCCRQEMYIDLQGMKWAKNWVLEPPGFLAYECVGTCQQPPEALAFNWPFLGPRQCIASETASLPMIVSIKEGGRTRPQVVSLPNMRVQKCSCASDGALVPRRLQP
SMILES,composite z-score [1],composite z-score [2],composite z-score [3],z-score [4],composite z-score [5],composite z-score [6],composite z-score [7],composite z-score [8],composite z-score [9],composite z-score [10],composite z-score [11],z-score [12],composite z-score [13],composite z-score [14],composite z-score [15],composite z-score [16],composite z-score [17],composite z-score [18],composite z-score [19],composite z-score [20]
O=C1O[C@H](c2ccccc2)[C@H](c2ccccc2)N2[C@H]1[C@@H](C(=O)O)[C@]1(C(=O)Nc3ccc(C#CC4=CCCCC4)cc31)[C@H]2c1ccc(O)cc1,1.37,-0.0007,0.0645,-0.824 (inactive),1.06,0.908,0.23,0.844,1.11,0.855,1.33,-0.955,0.658,-0.461,-0.283,-0.0792,0.0284,-0.213,0.499,-0.188
OCCCC1=CC(c2ccc(CN3CCCC3)cc2)N(Cc2sc3ccccc3c2Cl)CC1 (stereo not given),1.39,0.14,0.504,-1.07 (inactive),1.03,1.3,0.62,0.854,0.771,1.41,1.32,-4.17,0.758,0.325,-0.585,-0.113,0.0899,0.507,-0.0337,0.827
CC(C)C(=C=CC[C@H](O)c1ccc(OCCO)cc1)C[C@H](O)c1ccccn1,0.471,-0.0813,-0.233,-0.544 (inactive),0.275,0.372,-0.511,-0.11,-0.478,-0.262,1.22,-0.789,-0.0676,0.0123,-0.0896,-0.1,-0.0769,-0.132,0.859,1.6
O[C@@H](Cc1ccccc1)[C@@H](/C=C/C1CC1)N(CC#Cc1ccccc1)Cc1cccc(Cl)c1,-0.546,0.232,1.34,-1.61 (inactive),-1.72,-1.01,-1.69,-1.54,-1.49,0.285,-0.55,-1.52,-1.61,-0.738,0.352,-0.275,-0.147,-0.196,-0.565,-0.0369
O=C1O[C@@H](c2ccccc2)[C@@H](c2ccccc2)N2[C@@H](c3ccc(O)cc3)[C@]3(C(=O)Nc4ccc(C#CC5(O)CCCCCC5)cc43)[C@@H](C(=O)NC[C@H](O)c3ccccc3)[C@H]12,1.29,-0.171,0.467,-0.55 (inactive),-0.174,0.791,-0.568,-0.442,-0.505,-0.357,1.39,-0.737,-0.817,0.122,0.208,-0.0276,-0.138,0.0841,1.15,0.203
CC1=C[C@@]2(CO)C(=O)[C@]3(CO3)[C@@H]1[C@H]1[C@]2(C)C=C(CO)C(=O)[C@]12CO2,0.451,0.0159,-0.52,-0.23 (inactive),0.302,0.296,0.33,0.951,0.241,0.421,0.122,-1.61,0.351,-0.163,-0.0609,-0.0799,-0.123,-0.488,-0.312,0.242
C[C@@H]1NC(=O)[C@@]23C(=O)N[C@@H](Cc4ccccc4)C2[C@H](C)[C@@]2(C)O[C@H]2C3/C=C/C/C=C\CNC(=O)[C@@H]2CCCN2C1=O (stereo not given in full),0.685,-0.33,-0.339,-0.0139 (inactive),0.0528,-0.438,-0.0154,-0.165,0.0077,1.35,-0.496,0.606,-0.301,-0.535,-0.556,-0.196,-0.0553,-0.122,-0.313,-0.123
COC(=O)Cn1c(C(=O)N(C)C)cc2c1C[C@H]1CN(C(=O)c3ccccc3)[C@@](Cc3ccc(F)cc3)(C(=O)OC)[C@@H]21,0.441,0.903,0.823,-0.233 (inactive),1.33,-0.367,0.404,0.139,-0.0283,0.65,0.389,0.387,0.484,0.642,0.496,0.328,0.235,0.715,0.768,0.368
COC(=O)[C@@]1(Cc2ccc(OC)cc2)[C@@H]2C(=CC(=O)[C@H]2CC(=O)C(=O)N(C)C)CN1C(=O)c1ccccc1,0.86,1.22,1.09,-2.59 (inactive),0.945,1.07,-0.208,1.03,-0.568,0.928,1.42,-2.8,-0.195,2.21,0.775,0.268,0.1,2.25,0.755,0.923
C=CCC(OC(C)=O)[C@@H]1[C@@H](N(Cc2cccc3ccccc23)C(=O)c2cccc3ccccc23)c2cc(OCCCO)ccc2N1C(=O)c1ccc(-c2ccccc2)cc1 (stereo not given in full),0.17,0.0752,-0.0302,-0.566 (inactive),0.0819,0.0512,0.364,-0.184,0.0116,0.855,-0.0699,-0.599,0.79,0.0898,0.766,0.0229,-0.117,-0.215,0.197,-0.574
CO[C@]12C=C(Br)[C@@H](C[C@@H]1c1cccc(C)c1)[C@@]1(CO1)C2=O,1.53,-0.306,-0.284,-0.258 (inactive),0.0635,-0.207,-0.14,0.261,0.0254,0.521,0.194,-3.39,0.334,-0.426,-0.83,-0.247,-0.2,-0.0852,-0.373,-0.157
COC(=O)c1cn(C[C@@H](Cc2ccccc2)NC(=O)N[C@H](CO)CCc2oc(C(C)=O)c(C(=O)OC)c2C(=O)OC)nn1,0.741,0.067,-0.255,0.138 (inactive),0.738,0.895,0.452,1.4,0.894,-0.293,0.303,-0.407,0.993,-0.335,-0.616,0.02,-0.283,-0.0789,0.862,0.177
COCCOC(=O)N1C(=O)[C@@]2(c3cc(C#CCCO)ccc31)[C@H](c1ccccc1OCCO)N1[C@H](c3ccccc3)[C@H](c3ccccc3)OC(=O)[C@H]1[C@@H]2C(=O)Nc1nc2ccccc2s1,1.5,0.95,0.856,-0.713 (inactive),0.689,1.2,0.397,0.966,0.635,0.46,0.323,-1.65,0.558,1.39,0.704,-0.0519,0.173,0.429,1.62,2.29
C=C(COC)/C(=C/C[C@H](OC(=O)c1ccncc1)c1ccccc1OCCO)c1cnc2ccccc2c1,1.32,0.29,-0.627,0.321 (inactive),1.45,1.32,0.788,1.48,0.864,1.54,1.4,-2.29,0.76,-0.158,-0.857,-0.0405,-0.0626,0.0481,0.0493,1.04
COCCCNC(=O)[C@]1(CCS(=O)(=O)c2ccccc2)N=C(c2ccc(OCCCO)cc2)O[C@@H]1c1ccccc1N=[N+]=[N-],1.47,1.1,0.698,0.409 (inactive),1.16,1.29,0.151,0.735,-0.262,0.963,1.23,-0.562,-0.0904,2.09,0.893,0.0988,0.203,0.698,-0.342,2.68
CC(C)C[C@@H]1NC(=O)[C@@H]2C[C@H](C(=O)NCCCCCN)[C@H](c3ccc(O)cc3)N2C1=O,0.311,0.283,0.403,0.103 (inactive),0.843,1.31,0.0233,1.26,0.93,0.585,1.36,-0.196,1.46,1.17,0.953,-0.0194,0.108,-0.651,1.19,1.2
CCOC(=O)C1=C[C@@H](c2ccccc2)N(S(=O)(=O)c2ccc(C)cc2)[C@H]1c1ccccc1Cl,1.9,0.379,-0.229,0.328 (inactive),1.29,1.29,0.683,1.05,0.508,0.556,1.32,-1.55,0.553,1.06,-0.651,-0.0161,0.0121,-0.0784,0.731,1.04
CC(C)Cc1ccc(CN2CC[C@@H](NC(=O)Nc3ccccc3)C2)cc1,1.06,-0.342,-0.358,2.68 (inactive),-0.62,-0.274,-0.301,-0.496,0.238,0.692,-0.709,-4.9,0.463,-0.433,0.0615,-0.0202,-0.221,-0.164,-0.311,0.166
CCCCC(O)C1C=CC2C(=O)N(c3ccccc3)C(=O)C2N1Nc1ccc(C(C)C)cc1 (stereo not given),0.562,-0.109,0.214,-0.479 (inactive),1.05,1.26,0.341,1.04,0.223,0.63,1.41,0.318,0.154,1.25,0.304,0.0974,0.0875,-0.503,-0.236,1.06
COCCOC(=O)N1C(=O)[C@@]2(c3cc(C#CC4(O)CCCCCC4)ccc31)[C@H](c1ccc(O)cc1)N1[C@H](c3ccccc3)[C@H](c3ccccc3)OC(=O)[C@H]1[C@@H]2C(=O)NC[C@H](O)c1ccccc1,0.355,0.655,0.692,0.355 (inactive),1.12,1.29,0.783,0.936,1.08,-0.237,1.05,-1.03,0.951,0.896,0.524,-0.0339,0.14,0.0896,1.6,1.76
